# Assay results: PubChem BioAssay (NCATS)
# Values joined by “and” are separate entries in the source; they are usually repeats but may differ in a detail not shown here. Equal values may be shown once. Records with an inconclusive call do not appear. A call without a number means that no potency is given here. Values without a mark were called inactive. Active and inactive are the calls of the source. Calls follow the shape of the dose curve; as a rule, active = well fitted curve in the direction sought with a large enough effect; inconclusive = small, poorly fitted or top-dose-only effect, or another doubt; inactive = no such curve, though single readings can be large; an effect the other way counts as inactive or inconclusive.
# Key:
# [1] = biological target: Cytochrome P450 3A7 (Homo sapiens) (UniProt P24462); assay: Cytochrome P450 family 3 subfamily A member 7 (CYP3A7) small molecule antagonists: luciferase biochemical qHTS assay (AID 1963596); also: nearly all actives have a fitted effect of over 40% in size; also: potency is read from the fitted curve at half-maximal effect
# Summary of the method: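 Recombinant CYP3A7 P450-Glo luminescent assay: enzyme-proluciferin substrate mix preincubated with compound 10 min at room temperature, reaction started with NADPH regeneration system for 1 h. Luciferin detected by luminescence; ketoconazole as positive control.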
# [2] = Viability qHTS for spleen associated tyrosine kinase inhibitor (SYKi) drug resistant MV4-11 cells (AID 1963824); also: nearly all actives have a fitted effect of over 35% in size; also: potency is read from the fitted curve at half-maximal effect
# Summary of the method: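 SYK-inhibitor-resistant MV4-11 AML cells were seeded at 500 per well onto compound and cultured 72 hours (37 °C, 5% CO2). CellTiter-Glo was then added, and after 10 min at room temperature, luminescence gave viability.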
# [3] = Cellular viability qHTS for adrenocortical cancer (ACC) cell line SW-13 (AID 1963989); conditions: SW-13 ACC cells viability, CellTiter-Glo, 48 h; activity (max response): hits give low values; also: nearly all actives have a fitted effect of over 65% in size; also: potency is read from the fitted curve at half-maximal effect;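 as to activity (max response): cells grown in serum-free medium with ITS supplement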
# Summary of the method: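 SW-13 cells in ITS-supplemented serum-free DMEM were plated overnight, then exposed for 48 h at 37C to compound titrations (up to 46 uM final). Viability was read by CellTiter-Glo luminescence; four-parameter logistic fits gave IC50 and efficacy.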
# [4] = Cellular viability qHTS for adrenocortical cancer (ACC) cell line NCI-H295R (AID 1963990); also: nearly all actives have a fitted effect of over 60% in size
# Summary of the method: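 Luminescent ATP read-out (CellTiter-Glo, 20 min RT) after 48 h drug exposure of NCI-H295R cells; a titration up to 46 uM final. Data normalized to doxorubicin (100% inhibition) and DMSO (0%); 4-parameter fit gives IC50, max response.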
# [5] = Viability qHTS for spleen associated tyrosine kinase inhibitor (SYKi) naive MV4-11 cells (AID 1963823); also: nearly all actives have a fitted effect of over 40% in size; also: potency is read from the fitted curve at half-maximal effect
# Summary of the method: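 Luminescence from CellTiter-Glo, developed 10 min at room temperature, gave viability of MV4-11 cells never exposed to SYK inhibitor. Cells (500/well) had been incubated with compounds for 72 hr under standard culture conditions.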
# [6] = Quantitative highthroughput screen to assess conditional lethalithy of P12 Ichikawa cells grown in Human Plasma-Like Medium with dialyzed fetal bovine serum (HPLM+ds) (AID 1963879); conditions: Potency: viability; also: nearly all actives have a fitted effect of over 35% in size; also: potency is read from the fitted curve at half-maximal effect; as to Viability: series mostly up to about 46 µM
# Summary of the method: (§1)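 Each medium arm—HPLM with 10% dialyzed FBS, or RPMI1640 with 5 mM glucose and 10% untreated or dialyzed FBS—was screened against an 11-point, 3-fold compound titration for 48 h at 37 °C, with CellTiter-Glo luminescence as endpoint.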
# [7] = Quantitative highthroughput screen to assess conditional lethalithy of NOMO1 cells grown in RPMI1640 with untreated serum (RPMI+s) (AID 1963876); also: nearly all actives have a fitted effect of over 35% in size
# Summary of the method: as §1
# [8] = Quantitative highthroughput screen to assess conditional lethalithy of P12 Ichikawa cells grown in RPMI1640 with untreated serum (RPMI+s) (AID 1963881); conditions: Potency: viability; also: series mostly up to about 46 µM; nearly all actives have a fitted effect of over 35% in size
# Summary of the method: as §1
# [9] = Quantitative highthroughput screen to assess conditional lethalithy of SEM cells grown in Human Plasma-Like Medium with dialyzed fetal bovine serum (HPLM+ds) (AID 1963882)
# Summary of the method: as §1
# [10] = Quantitative highthroughput screen to assess conditional lethalithy of P12 Ichikawa cells grown in RPMI1640 with dialyzed fetal bovine serum (RPMI+ds) (AID 1963880); conditions: Potency: P12-Ichikawa viability; also: nearly all actives have a fitted effect of over 35% in size
# Summary of the method: as §1
# [11] = Quantitative highthroughput screen to assess conditional lethalithy of SEM cells grown in RPMI1640 with unreated serum (RPMI+s) (AID 1963883); also: nearly all actives have a fitted effect of over 35% in size
# Summary of the method: as §1
# [12] = Quantitative highthroughput screen to assess conditional lethalithy of SEM cells grown in RPMI1640 with dialyzed fetal bovine serum (RPMI+ds) (AID 1963884)
# Summary of the method: as §1
# Sequence of Cytochrome P450 3A7 (Homo sapiens) (P24462 whole entry, looked up): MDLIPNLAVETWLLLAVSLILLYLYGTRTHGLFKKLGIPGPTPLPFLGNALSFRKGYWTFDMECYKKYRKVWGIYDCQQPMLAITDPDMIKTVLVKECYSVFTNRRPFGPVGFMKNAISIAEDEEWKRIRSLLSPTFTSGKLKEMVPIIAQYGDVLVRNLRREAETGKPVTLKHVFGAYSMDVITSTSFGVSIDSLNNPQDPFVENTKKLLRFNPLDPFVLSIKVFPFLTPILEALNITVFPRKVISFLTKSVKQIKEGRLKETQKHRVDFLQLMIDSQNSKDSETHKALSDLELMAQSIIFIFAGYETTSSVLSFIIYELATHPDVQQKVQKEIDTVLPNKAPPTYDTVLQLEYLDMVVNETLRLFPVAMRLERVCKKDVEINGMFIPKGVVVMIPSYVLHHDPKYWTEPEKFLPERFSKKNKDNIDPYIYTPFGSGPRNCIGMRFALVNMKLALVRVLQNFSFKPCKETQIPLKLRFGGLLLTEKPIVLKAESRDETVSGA
smiles,measurement,setting,value
CC(C)N(CCC(C(N)=O)(c1ccccc1)c1ccccn1)C(C)C (stereo unspecified),Potency,[1],inactive
same,Potency,[2],inactive
same,activity (max response),[3],4.36%
same,Potency,[4],inactive
CCc1ccc(C2CCNCC2)cc1,Potency,[1],inactive
same,Potency,[5],inactive
same,Potency,[4],inactive
C[C@H]1O[C@@H](O[C@H]2[C@@H](O)C[C@H](O[C@H]3[C@@H](O)C[C@H](O[C@H]4CC[C@@]5(C)[C@H](CC[C@@H]6[C@@H]5CC[C@]5(C)[C@@H](C7=CC(=O)OC7)CC[C@]65O)C4)O[C@@H]3C)O[C@@H]2C)C[C@H](O)[C@@H]1O,Potency,[1],inactive
same,Potency,[2],47.3 nM (active) and 38.5 nM (active)
same,Potency,[3],18.4 nM (active)
COCC1(CO)C(=O)C2CCN1CC2 (stereo unspecified),Potency,[1],inactive
same,Potency,[6],11800 nM (active)
same,activity (max response),[3],9.27%
CC(Cc1ccccc1)N(C)Cc1ccco1 (stereo unspecified),Potency,[1],inactive
same,Potency,[5],inactive
same,activity (max response),[3],-0.53%
same,Potency,[4],inactive
CN1C(=O)CN=C(c2ccccc2)c2cc([N+](=O)[O-])ccc21,Potency,[1],inactive
same,Potency,[2],inactive
same,activity (max response),[3],6.26%
same,Potency,[4],inactive
CCOCCOC(C)=O,Potency,[1],inactive
same,activity (max response),[3],7.41%
CC(=O)N(C)c1cccc(-c2ccnc3c(C(=O)c4cccs4)cnn23)c1,Potency,[1],inactive
same,Potency,[7],inactive
same,Potency,[6],inactive
same,Potency,[8],inactive
same,Potency,[9],inactive
CN(C)C(=O)Oc1cc(OC(=O)N(C)C)cc(C(O)CNC(C)(C)C)c1 (stereo unspecified),Potency,[1],inactive
same,activity (max response),[3],-8.28%
C#C[C@]1(O)CC[C@H]2[C@@H]3CCC4=CC(=O)CCC4=C3C=C[C@@]21CC,Potency,[1],inactive
same,Potency,[2],inactive
same,activity (max response),[3],13.9%
same,Potency,[4],inactive
C[C@H]1CNCCc2ccc(Cl)cc21,Potency,[1],inactive
same,Potency,[2],inactive
same,activity (max response),[3],-1.47%
O=[N+]([O-])O[C@H]1CO[C@H]2[C@@H]1OC[C@H]2O[N+](=O)[O-],Potency,[1],inactive
same,Potency,[2],inactive
same,activity (max response),[3],12.6%
COCCOCCO,Potency,[1],inactive
same,Potency,[2],inactive
same,activity (max response),[3],-1.21%
O=C(O)CCCOc1ccc(Cl)cc1Cl,Potency,[1],inactive
same,activity (max response),[3],-0.391%
CN(C)[C@@H]1C(=O)C(C(N)=O)=C(O)[C@@]2(O)C(=O)C3=C(O)c4c(O)cccc4[C@@](C)(O)[C@H]3[C@H](O)[C@@H]12,Potency,[1],inactive
same,Potency,[5],inactive
same,Potency,[6],inactive
same,Potency,[10],inactive
same,Potency,[8],inactive
same,Potency,[9],inactive
same,Potency,[11],inactive
same,Potency,[12],inactive
same,activity (max response),[3],4.8%
same,Potency,[4],inactive
CCC1(CC)C(=O)NC(=O)NC1=O,Potency,[1],inactive
same,Potency,[2],inactive
same,activity (max response),[3],-9.27%
CC(Cc1ccc(O)cc1)NCC(O)c1cc(O)cc(O)c1 (stereo unspecified),Potency,[1],inactive
same,Potency,[5],inactive
same,activity (max response),[3],10.9%
same,Potency,[4],inactive
CCN(CC)C(C)C(=O)c1ccccc1 (stereo unspecified),Potency,[1],inactive
same,Potency,[5],inactive
same,activity (max response),[3],11.1%
same,Potency,[4],inactive
Cc1ccc([N+](=O)[O-])[c]2c1[O][Hg]2,Potency,[1],617 nM (active)
same,Potency,[5],94.4 nM (active)
same,Potency,[3],231 nM (active)
Nc1ccncc1,Potency,[1],inactive
same,Potency,[2],inactive
same,activity (max response),[3],11.8%
same,Potency,[4],inactive
COc1cccc([C@@]2(O)CCCC[C@@H]2CN(C)C)c1,Potency,[1],inactive
same,Potency,[2],inactive
same,activity (max response),[3],2.96%
same,Potency,[4],inactive
CCOC(=O)NC(O)C(Cl)(Cl)Cl (stereo unspecified),Potency,[1],inactive
same,Potency,[2],inactive
same,activity (max response),[3],3.24%
same,Potency,[4],inactive
CCC1(c2cccc(O)c2)CCCCN(C)C1 (stereo unspecified),Potency,[1],inactive
same,Potency,[2],inactive
same,activity (max response),[3],-10.4%
same,Potency,[4],inactive
CC(C)(C)NCC(O)c1cc(Cl)c(N)c(Cl)c1 (stereo unspecified),Potency,[1],inactive
same,Potency,[5],inactive
same,Potency,[4],inactive
Sc1ccccc1Cl,Potency,[1],inactive
same,Potency,[2],inactive
CC(C)[C@@H](CN1CC[C@@](C)(c2cccc(O)c2)[C@@H](C)C1)NC(=O)[C@H]1Cc2ccc(O)cc2CN1,Potency,[1],inactive
same,Potency,[2],16.4 µM (active)
CC(=O)Nc1cc([As](=O)(O)O)ccc1O,Potency,[1],inactive
same,Potency,[2],inactive
same,activity (max response),[3],8.13%
same,Potency,[4],inactive
Oc1c(Br)cc(Br)cc1Br,Potency,[1],inactive
same,Potency,[5],inactive
same,activity (max response),[3],8.39%
same,Potency,[4],inactive
NN=C(N)N,Potency,[1],inactive
same,Potency,[5],inactive
same,Potency,[2],inactive
same,Potency,[4],inactive
CN(C(=O)Cc1ccccc1)C(CN1CCCC1)c1ccccc1 (stereo unspecified),Potency,[1],inactive
same,Potency,[2],inactive
CCC1(C2=NCCN2)Cc2ccccc2O1 (stereo unspecified),Potency,[1],inactive
same,Potency,[2],inactive
same,activity (max response),[3],12%
same,Potency,[4],inactive
Cc1cn(C[C@H](N)C(=O)O)c(=O)n(Cc2cc(-c3ccccc3)sc2C(=O)O)c1=O,Potency,[1],inactive
same,Potency,[2],inactive
CCOC(=O)NC(C)(C)Cc1ccc(Cl)cc1,Potency,[1],inactive
same,activity (max response),[3],-3.94%
CCCN1CCO[C@H]2c3cc(O)ccc3OC[C@@H]21,Potency,[5],inactive
CCC(C)(OC(C)=O)C(=O)O[C@H]1[C@H](OC(C)=O)C[C@@H]2[C@@](C)([C@@H]3C[C@H]4C=CO[C@H]4O3)[C@H](C)C[C@H](OC(C)=O)[C@@]2(COC(C)=O)[C@@]12CO2 (stereo partly specified),Potency,[5],inactive
